# Screen size: about 360,000 compounds; about 10,000 (2.8%) were called active. Not shown: some 4% with an inconclusive outcome. This excerpt belongs to a sample that is enriched for actives. A number with no mark means an inactive call. Calls come from the whole dose curve; as a rule, active = well fitted inhibition curve with a large enough effect; inconclusive = small, poorly fitted or top-dose-only effect; inactive = flat fitted curve, though single readings scatter.
# Molecular target: Serine/threonine-protein kinase PLK1 (Homo sapiens) (UniProt P53350)
# Test: qHTS for Inhibitors of PLK1-PDB (polo-like kinase 1 - polo-box domain): Primary Screen; note: nearly all actives have a fitted effect of over 65% in size; for max response, negative = inhibition: series mostly up to about 57 µM
# Conditions: Plk1 PBD binding of FITC phosphopeptide, fluorescence polarization
# Source text: The polo-like kinase 1 (Plk1) is a member of a conserved subfamily of serine / threonine protein kinases that plays a pivotal roles in cell proliferation. It has a C-terminal non-catalytic region called the polo-box domain (PBD) that plays a crucial role in the subcellular localization of the Plk1. […] Furthermore, depletion of the overexpressed Plk1 by RNAi efficiently induces apoptotic cell death in cancer and reduces tumor growth in mouse xenograft models. Thus, targeting Plk1 is an appealing strategy for anti-cancer therapy. Therefore, this project aimed to screen the Molecular Libraries Small Molecule Repository (MLSMR) using a novel approach to find inhibitors that target the Plk1 PBD instead of the conventional N-terminal catalytic domain. This project employed a fluorescence polarization (FP) assay using a FITC-conjugated phospho-9-mer (p-9-mer) peptide and purified human Plk1 PBD protein. The identified small molecule inhibitors of Plk1 PBD can then further be developed into useful tools for biomedical and clinical research that complements or replaces current relevant disease therapy. NIH Chemical Genomics Center [NCGC] NIH Molecular Libraries Probe Centers Network [MLPCN] MLPCN Grant: MH100728 Assay Submitter (PI): Kyung Lee, NCI
# Four microliter of 25 nM FITC-p-9-mer + 60 nM Plk1 PBD in buffer solution (final concentrations 25 nM and 60 nM respectively) or 4 uL of 25 nM FITC-p-9-mer (final concentration 25 nM) in buffer will be dispensed into a 1,536 Greiner medium-binding black solid plate. Small molecules at final concentrations of 18 nM to 57 uM and positive control phospho-9-mer (sequence: Ac-PPLHSpTAI-NH2) at final concentrations 26 nM to 57 uM and phospho-13-mer (sequence: Ac-[…]pTAI-NH2) at final concentrations of 1 nM to 2.3 uM will be pin-transferred (23 nL) to the plate via a Kalypsys pin-tool robotics equipped with a 1,536-pin array. The reaction plate will be centrifuged for 1 min at 1000 rpm and incubated at room temperature for 10 min. The FITC fluorescence signals will be read using the PerkinElmer ViewLux plate reader at 480 / 20 nm excitation and 540 / 20 nm S and P polarization emission wavelengths. Reagent bottles will be kept submerged into 4 °C recirculating chiller bath and all liquid lines will be covered with aluminum foil to minimize degradation. Library plates will be screened starting from the lowest to the highest concentrations to minimize compound carryover. Vehicle only plates, with DMSO being pin-transferred instead of compound solutions, will be included regularly throughout the screen to record any systematic shifts in assay signal.
# % is set by controls: 0 for no effect and ±100 for the full control effect; potency is the fitted concentration of half-maximal effect.
# Chain of Serine/threonine-protein kinase PLK1 (Homo sapiens) (P53350 whole entry, looked up, the tested form may be a part): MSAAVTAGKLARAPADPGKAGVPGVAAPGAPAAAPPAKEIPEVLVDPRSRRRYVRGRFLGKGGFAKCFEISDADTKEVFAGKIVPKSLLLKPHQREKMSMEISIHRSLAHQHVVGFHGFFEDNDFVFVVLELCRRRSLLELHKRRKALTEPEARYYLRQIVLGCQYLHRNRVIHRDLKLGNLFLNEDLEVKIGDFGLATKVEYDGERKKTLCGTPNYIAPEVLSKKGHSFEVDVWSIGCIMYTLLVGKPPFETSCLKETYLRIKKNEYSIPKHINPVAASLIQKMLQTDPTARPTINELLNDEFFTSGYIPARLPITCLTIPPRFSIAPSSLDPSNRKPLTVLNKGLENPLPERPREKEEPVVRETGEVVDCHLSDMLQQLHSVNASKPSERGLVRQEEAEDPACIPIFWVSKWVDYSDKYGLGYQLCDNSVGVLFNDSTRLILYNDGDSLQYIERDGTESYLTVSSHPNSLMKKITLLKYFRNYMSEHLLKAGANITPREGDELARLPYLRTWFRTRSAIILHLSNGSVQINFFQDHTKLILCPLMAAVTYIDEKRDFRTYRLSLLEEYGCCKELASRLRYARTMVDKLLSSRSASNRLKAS
Structure (SMILES),"max response, negative = inhibition [%]",Potency
C[C@@H]1Cn2cnc(C(=O)Nc3ccc(CNC(=O)OC(C)(C)C)cc3)c2C(=O)N1,-11.4,
COC(=O)[C@]12CCCCC=C1N(Cc1ccco1)C(=O)[C@H](CC(=O)NCCCCc1ccccc1)C2,-4.79,
COCCCn1cc(CN2CC(N(C)C)CS2(=O)=O)nn1 (configuration not stated),2.09,
COCCNC(=O)C1C(=O)Nc2ccccc2C(=O)N1c1ccc2c(c1)OCCO2 (configuration not stated),-3.12,
CCOC(=O)C1=C(C)Nc2sc(C(=O)c3ccc(Br)cc3)c(N)c2C1c1ccc(C(=O)OC)cc1 (configuration not stated),3.24,
Cc1cccc(C)c1NC(=O)CSc1nc2c([nH]1)c(=O)n(C)c(=O)n2C,-5.89,
NC(=O)C1(N2CCCCC2)CCN(C(=S)Nc2ccc(Cl)cc2)CC1,1.24,
CCCNC(=O)C1(C)CCCN(C(=O)c2cccc(OC(C)=O)c2C)C1 (configuration not stated),2.94,
CC1=C(C(=O)N2CCOCC2)CC(CC(=O)NCc2cccs2)C(=O)N1CCCN1CCCC1=O (configuration not stated),-11.8,
Cc1c(C)c2cc3c4c(oc3c(C)c2oc1=O)CCCC4,-0.836,
COc1ccccc1CNc1nc(Nc2ccccc2Cl)c2sccc2n1,5.05,
O=C(c1ccc(Cl)c(S(=O)(=O)N2CCCCC2)c1)N1CCCCCC1,-9.42,
CCOC(=O)Cc1c(C)nc2c(C#N)c(C)nn2c1C,,18.9 µM (active)
Nc1nc2c(ncn2[C@@H]2O[C@H](CNCc3ccc(OCCCN4CCOCC4)cc3)[C@@H](O)[C@H]2O)c(=O)[nH]1,-2.1,
CC1=C/C(=N\OS(=O)(=O)c2ccccc2)C=CC1=O,,1.26 µM (active)
CCn1c(SCC(=O)Nc2ccc(S(=O)(=O)Nc3onc(C)c3C)cc2)nnc1-c1ccccc1,3.27,
COc1ccc(-n2nc3c(N4CCC(C(=O)NCc5ccccc5)CC4)nnc(C)c3c2C)cc1,-9.59,
CCOc1c(Br)cc(/C=C2\C(=O)N(CCC#N)N=C2C)cc1OC,,1.06 µM (active)
CCOC(=O)C1(C)CCCN(C(=O)c2ccc(F)c(Cl)c2)C1 (configuration not stated),-9.56,
Cc1ccc(S(=O)(=O)N[C@H](CO)C(C)C)cc1,-4.56,
Nc1c(C(=O)O)cnn1-c1ccccc1,,23.8 µM (active)

Structure (SMILES),"max response, negative = inhibition [%]",Potency
COc1ccc(C(=O)NCC[N+](C)(C)C)cc1,1.35,
C=Cc1ccc(C(=O)N2CCCC(CCC(=O)N3CCN(c4ccccn4)CC3)C2)cc1 (configuration not stated),,21.2 µM (active)
CCOc1cc(C(=S)N2CCOCC2)ccc1O,,7.52 µM (active)
Cc1c(NC(=O)COC(=O)/C=C/c2cccc(F)c2)c(=O)n(-c2ccccc2)n1C,-2.07,
O=C(O)c1ccccc1/C=N/Nc1ccc(S(=O)(=O)Nc2ccc(Cl)cc2)cc1[N+](=O)[O-],-22.4,
CCN(CC)CCN(C)C(c1ccnc2ccccc12)c1nnnn1-c1ccc2c(c1)OCCO2 (configuration not stated),-13.1,
O=CNc1cc(-c2ccc(C(=O)N3CCOCC3)cc2)cn2c(-c3ccc(F)cc3)cnc12,-25.7,
CCOC(=O)CNC(=O)c1nn(-c2cccc(OC)c2)c(=O)c2ccccc12,-5.49,
CN1OC[C@@H]2CN[C@H](c3ccc(-c4ccccc4)cc3)C[C@@H]21,5.71,
O=C(O)C(=Cc1ccc([N+](=O)[O-])cc1)CCc1ccccc1,-6.74,
C[C@@H]1CC2=C(C(=O)OC(C)(C)O2)[C@@H](C2CC2)O1,-2.71,
COc1cccc(-c2cc3nc(NCc4ccccc4OC)n(C)c(=O)c3s2)c1,3.07,
CC1(C(=O)NCc2ccccc2)CSCC(=O)N1CCCN1CCOCC1 (configuration not stated),6.34,
CCC(C(=O)Nc1ccc(C(C)C)cc1)c1ccccc1 (configuration not stated),2.25,
Cc1ccc(S(=O)(=O)N2[C@@H](c3cccc(Cl)c3)C(C(=O)O)=CC[C@H]2c2ccc(Cl)c(Cl)c2)cc1,,21.2 µM (active)
CC(C)NC(=O)C1(C)CCCCN1Cc1cccc(C(F)(F)F)c1 (configuration not stated),-6.04,
CCC(=O)N1CCCC1(C)C(=O)Nc1ccc2c(c1)CCN2C(C)=O (configuration not stated),-12.6,
COCCNC(=O)c1cc2c(Br)ccc(Br)c2nc1N,-4.02,
CC1(C(=O)NCc2cccc3ccccc23)CCN1Cc1ccc(-c2ccccc2)o1 (configuration not stated),-8.62,
COc1ccc(S(=O)(=O)NC(=O)C2(C)CCN2C(=O)c2ccccc2CCc2ccccc2)cc1 (configuration not stated),-9.6,
Cn1sc(=O)c2cc(S(=O)(=O)NC3CC3)ccc21,,2.12 µM (active)
